Test results: PubChem BioAssay AID624330 (Southern Research Specialized Biocontainment Screening …, 2012)
Out of some 340,000 compounds screened, about 2,100 (0.62%) were called active.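 Rule for the calls: active = first-screen hits whose inhibition reached a set limit at any dose in the follow-up dose series; inconclusive = inhibition above the set first-screen limit but never retested; inactive = the rest.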 The list is a sample of the results. Measured potencies and affinities stand elsewhere.

molecular target: Rac GTPase-activating protein 1 (Homo sapiens) (UniProt Q9H0H5); experiment: blockers of MgcRacGAP-driven Rac1 GTP hydrolysis – biochemical, ADP Hunter fluorescence, primary and confirmatory, confirmation (AID 624330); conditions: MgcRacGAP-stimulated Rac1 GTP hydrolysis, at 30 µM, active compounds read high, GST-tagged Rac1 F28L mutant substrate;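 note: fluorescence reports GDP produced by GAP-driven GTP hydrolysis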
Sequence (Q9H0H5 whole entry, looked up): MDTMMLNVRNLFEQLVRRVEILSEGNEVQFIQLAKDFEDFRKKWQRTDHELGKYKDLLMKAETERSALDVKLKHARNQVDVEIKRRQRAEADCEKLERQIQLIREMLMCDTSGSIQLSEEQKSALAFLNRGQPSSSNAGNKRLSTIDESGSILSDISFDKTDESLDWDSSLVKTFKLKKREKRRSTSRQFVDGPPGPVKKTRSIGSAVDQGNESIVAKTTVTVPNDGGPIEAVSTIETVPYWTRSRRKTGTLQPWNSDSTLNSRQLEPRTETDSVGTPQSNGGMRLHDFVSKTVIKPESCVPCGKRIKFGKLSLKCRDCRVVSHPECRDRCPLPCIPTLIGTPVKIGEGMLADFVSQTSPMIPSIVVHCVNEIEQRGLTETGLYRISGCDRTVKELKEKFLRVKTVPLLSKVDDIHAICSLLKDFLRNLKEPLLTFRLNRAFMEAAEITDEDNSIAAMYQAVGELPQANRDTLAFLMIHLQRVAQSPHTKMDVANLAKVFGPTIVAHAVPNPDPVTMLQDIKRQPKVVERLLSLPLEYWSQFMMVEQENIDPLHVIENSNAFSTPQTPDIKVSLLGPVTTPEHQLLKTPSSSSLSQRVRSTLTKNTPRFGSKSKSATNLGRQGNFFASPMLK

inhibition, inactive:
C=CCNc1nnc(Cc2ccc(F)cc2)c(=O)[nH]1 4.71%
COc1cc2c(cc1NC(=O)c1cccc([N+](=O)[O-])c1)oc1ccccc12 1.77%
OC(CN1CCN(Cc2ccccc2)CC1)c1ccc(F)cc1 (stereo not drawn) -1.4%
c1ccc(CN2CCN(C(c3ccccc3)c3ccccc3)CC2)cc1 16.6%
O=C(c1ccc(F)cc1)N1CCN(Cc2ccccc2)CC1 7.84%
CN(CC(=O)N1CCN(Cc2ccccc2)CC1)S(=O)(=O)c1ccc(F)cc1 -3.86%
COc1ccccc1C1CCN(C(=O)c2cnn(-c3ccccc3)c2C)CC1 12.4%
O=C(Nc1ccc([N+](=O)[O-])cc1NC(=O)c1ccccc1)c1ccccc1 2.42%
CCC(=O)Nc1ccccc1N1CCN(c2ccc(F)cc2)CC1 2.63%
CCSc1nc2ccc(N3C(=O)C4C5C=CC(C5)C4C3=O)cc2s1 (stereo not drawn) -1.62%
CN1CCC(=O)N([C@H](CSc2ccc(Br)cc2)Cc2ccccc2)CC1 1.09%
COc1cc(OC)cc(C(=O)N2CCN(S(=O)(=O)c3ccc4c(c3)OCCO4)CC2)c1 9.94%
C/C(=N\Nc1ccc(S(=O)(=O)N2CCCCC2)cn1)c1cccc(Br)c1 3.57%
COc1cccc(/C(C)=N/Nc2ccc(S(=O)(=O)N3CCCCC3)cn2)c1 7.29%
CC(C)(C)OC(=O)NCCCC[C@H](NC(=O)c1nc[nH]c1C(=O)NC(c1ccccc1)c1ccccc1)C(=O)OC(C)(C)C 2.03%
CCN(C(=O)COC(=O)c1cccc(-n2cnnn2)c1)C1CCCCC1 11.8%
Cc1sc2ncn(CC(=O)N3CCN(c4ccccc4F)CC3)c(=O)c2c1S(=O)(=O)N1CCOCC1 2.91%
Cc1cc(Cc2ccc(N)c(C)c2)ccc1N 4.21%
Cc1cc([N+](=O)[O-])ccc1N -7.8%
COc1cc([N+](=O)[O-])ccc1N 0.84%
Cc1ccc(C)c(N)c1 6.49%
Cc1ccc2c(N)c(C)ccc2c1 12.7%
COc1cc(NC(N)=S)c(OC)cc1Cl 10.5%
COc1cc(Br)c(Br)cc1N -1.7%
COc1ccc(-c2nnc(N)s2)cc1OC 5.29%
O=C(CSc1nccc(=O)[nH]1)NN(c1ccccc1)c1ccccc1 11.2%
O=C(NCC(c1ccco1)N1CCN(c2ccccc2)CC1)C(=O)NC1CCCC1 (stereo not drawn) 4.87%
CCCCCN(C(=O)CCC(=O)OCc1cccc(C)c1)c1c(N)n(CCCC)c(=O)[nH]c1=O 5.1%
O=C(CSc1nnc(COc2ccccc2)n1-c1ccccc1)c1cccs1 15.1%
CCOC(=O)c1nc(C)nc(Sc2n[nH]c(-c3ccccc3)n2)c1C 9.53%
C/C(=N/OCC(=O)Nc1ccccc1)c1cccs1 6.14%
CCCCc1ccc(NC(=O)CN(C)CC(=O)Nc2ccccc2Cl)cc1 11.5%
O=c1cc(-c2ccc(Cl)c(Cl)c2)[nH][nH]1 8.61%
CCCCC(=O)N1C/C=C\C(c2ccc(OC)cc2)N(Cc2ccc(F)cc2)C(=O)C1 (stereo not drawn) 8.3%
Cc1ncc(CO)c(/C=N/Nc2ccc(C(F)(F)F)cn2)c1O 61.5%
O=[N+]([O-])c1ccc(NN=Cc2ccc(O)cc2O)nc1 24.6%
COc1cc(/C=N/Nc2ccc(C(F)(F)F)cn2)cc(OC)c1O 13%
FC(F)(F)c1ccc(N/N=C/c2cccnc2)nc1 4.55%
COc1ccc(/C=N/Nc2ncc(C(F)(F)F)cc2Cl)cc1OC -7.93%
O=C(O)c1ccc(/C=N/Nc2ccc(C(F)(F)F)cn2)cc1 13.8%
Cc1cccc(C(CC(=O)O)NC(=O)C(F)(F)F)c1 (stereo not drawn) 2.11%
C=CCN(CC=C)CCCOc1ccc(C)cc1OC 14.4%
Cc1ccc(NS(=O)(=O)c2ccc3c(c2)NC(=O)C(C)C(=O)N3)cc1C (stereo not drawn) -6.55%
CCC(Oc1ccccc1C)C(=O)N1CCCN(C)CC1 (stereo not drawn) 3.47%
COc1cc(-c2nc3cccc(C)n3c2NCC2CCCO2)ccc1O (stereo not drawn) -43.9%
Cc1ccc2nc(-c3ccccc3O)c(Nc3ccc4c(c3)OCCO4)n2c1 11.2%
Cc1cccc(C)c1Nc1c(-c2ccc(N3CCOCC3)cc2)nc2cnccn12 13.6%
COc1cc(-c2nc3ccccn3c2/N=C/c2cccc(OC)c2O)ccc1O 10.6%
COc1cc(-c2nc3cnccn3c2Nc2ccc3c(c2)OCCO3)ccc1O 15.7%
COc1ccc(OC)c(/C=N/c2c(-c3ccc(O)c(OC)c3)nc3ccccn23)c1 4.63%
COc1cc(-c2nc3cnccn3c2NC(C)(C)CC(C)(C)C)ccc1O 17%
CCOc1cc(-c2nc3ccccn3c2NCC2CCCO2)ccc1O (stereo not drawn) -4.32%
O=C1CC2(CCCC2)C(=O)N1c1ccc(S(=O)(=O)NCC2CC2)cc1Cl 5.71%
COc1ccc(OCc2nnc(SC3CCOC3=O)n2-c2ccccc2)cc1 (stereo not drawn) 11.2%
c1nnc(-c2ccc3c(c2)OCO3)o1 12.3%
CC(C)(C)C(=O)NCc1ccc(C(=O)CSc2nnc(C3CC3)n2C2CC2)s1 8.51%
C[C@]12C(=O)N(c3cccc(Cl)c3)C(=O)N1[C@@H]1c3ccccc3OC[C@@H]1[C@H]2c1ccccc1 6.88%
CCOC(=O)Cc1csc(SCC(=O)NC2CCS(=O)(=O)C2)n1 (stereo not drawn) 0.45%
Cc1cc(-c2ccc(Cl)cc2)n2nc(N)nc2n1 8.73%
COc1ccc(C/C(N)=N/OC(C)=O)cc1OC 7.14%
COc1cc(-c2nc3cnccn3c2Nc2ccccc2)ccc1O 30.3%
COc1cc(-c2nc3cnccn3c2Nc2ccc(C(C)C)cc2)ccc1O 21.9%
CCOC(=O)C(C)Sc1nc(-c2ccccc2)nc2ccccc12 (stereo not drawn) -2.03%
ON=C1CCCC2CCCCC12 (stereo not drawn) -2.9%
CC(C)CC(=O)NC(c1ccccc1)c1c(O)ccc2ccccc12 (stereo not drawn) 7.84%
CC(C)CNC(=O)CC(c1ccccc1)c1c(O)ccc2ccccc12 (stereo not drawn) 10.5%
CN(Cc1ccccc1F)C(=O)CN1c2cccc3cccc(c23)S1(=O)=O 6.24%
COc1cccc(CNC(=O)CCS(=O)(=O)c2ccc3c(c2)NC(=O)CO3)c1 12.4%
CCCn1c(SCC(=O)NNC(=O)c2ccccc2)nnc1-c1cccnc1 12.3%
COc1ccc2cc(C(=O)Nc3ccc(F)cc3)sc(=O)c2c1OC 0.7%
O=C(NCCO)c1cc2ccccc2c(=O)s1 6.83%
O=C(Nc1ccccc1)c1cc2ccccc2c(=O)s1 -4.83%
COc1ccc2cc(C(=O)Nc3ccc(Cl)cc3)sc(=O)c2c1OC 7.43%
CCN1C(=O)[C@H]2[C@H]3CN=C(SCc4ccc(C(=O)OC)cc4)N3[C@@](Cc3ccccc3)(C(=O)OC)[C@H]2C1=O 11.1%
COC(=O)C(Cc1c[nH]c2ccccc12)NC(=O)c1cccc(S(=O)(=O)N2CCCCC2)c1 (stereo not drawn) 2.63%
CCOC(=O)c1ccc(NC(=O)C(=O)NCC2(c3ccc(OC)cc3)CCOCC2)cc1 15.5%
CC(C(=O)Nc1ccc(Cl)cc1)N1C(=O)NC2(CCCC2)C1=O (stereo not drawn) 3.21%
CCN(CC(=O)NCc1ccc(F)cc1)C(=O)CN1CCN(c2cc(Cl)ccc2C)CC1 4.22%
CCOc1ccc(N=Cc2ccccc2O)cc1 4.12%
Cc1ccc(N=Cc2ccc(O)cc2O)cc1F 2.37%
Cn1c(O)c(C=Nc2ccc(N3CCOCC3)cc2)c(=O)n(C)c1=S 10.4%
Oc1ccc(N=Nc2cccc(Cl)c2)cc1C=Nc1ccc(N2CCOCC2)cc1 7.02%
CCN(CC)c1ccc(C=Nc2ccc(N(C)C)cc2)c(O)c1 19.7%
COc1ccc(N=Cc2ccccc2O)cc1 7.18%
Cc1cc(O)c(C=Nc2ccc(N3CCOCC3)cc2)c(C)c1Cl 24.8%
O=[N+]([O-])c1cc(Br)c(O)c(C=Nc2ccc(N3CCOCC3)cc2)c1 54.6%
CS(=O)(=O)c1ccc(Cl)c(NC(=O)COC(=O)CNC(=O)c2ccccc2)c1 6.09%
O=C(Cc1cccc(F)c1)Nc1ccc2c(c1)CCC2 6.98%
C=C(c1ccccc1Cl)[n+]1ccccc1 -11.7%
N#CCCN(Cc1cccnc1)C(=S)NC(=O)c1ccco1 5.92%
O=C(OCC(=O)N1CCCC1)c1c(Cl)ccc(Cl)c1Cl -3.47%
Cc1nc(C(=O)N(C)C)nn1-c1cc(Cl)ccc1Cl 9.33%
Cc1ccc(-n2c(C(C)C)nc3oc4ccccc4c(=O)c3c2=O)cc1 0.93%
Oc1ccc(Br)cc1C=Nc1ccc(Cl)cc1 8.07%
Oc1ccc(Br)cc1/C=N/N1CCCCC1 6.18%
O=C(Nc1cccc(NC(=O)c2ccco2)c1)c1cccc(Br)c1 7.43%
Cc1cc(C)cc(NC(=O)c2cccc(NC(=O)c3ccco3)c2)c1 -0.13%
COc1ccccc1NC(=O)c1oc2ccccc2c1NC(=O)C1CC1 1.66%
